Results as given in PubChem BioAssay (EPA / NIEHS).
Inconclusive results are not listed. Activity calls are given as the source filed them. Rule for the calls, unless noted: active = hit-call score of the fitted dose curve at least 0.9, where 1 is the maximum; inactive = score below 0.9.

What was measured:
[1] = biological target: Cellular tumor antigen p53 (Homo sapiens) (UniProt P04637); assay: TOX21_p53_BLA_p2_ratio: Tox21 HCT-116 p53 Agonism Beta-lactamase Assay, Ratio, Phase 2 (AID 2283592; active = hit-call score of the fitted dose curve at least 0.9, where 1 is the maximum)
Cellular tumor antigen p53 (Homo sapiens), sequence (P04637 whole entry, looked up): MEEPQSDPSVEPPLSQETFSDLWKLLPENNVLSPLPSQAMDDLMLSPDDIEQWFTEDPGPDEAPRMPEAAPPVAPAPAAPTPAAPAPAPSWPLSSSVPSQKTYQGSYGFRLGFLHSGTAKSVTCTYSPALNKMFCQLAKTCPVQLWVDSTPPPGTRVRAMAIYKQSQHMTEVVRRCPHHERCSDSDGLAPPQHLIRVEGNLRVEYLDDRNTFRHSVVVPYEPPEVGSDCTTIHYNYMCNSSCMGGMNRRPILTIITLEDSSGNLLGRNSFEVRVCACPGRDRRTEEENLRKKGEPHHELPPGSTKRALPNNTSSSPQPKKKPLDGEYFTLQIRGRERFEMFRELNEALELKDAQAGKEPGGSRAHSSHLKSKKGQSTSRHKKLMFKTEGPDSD
Outline: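 Cleaved-to-uncleaved substrate ratio (460 vs 530 nm) measured in HCT116 cells with an inducible beta-lactamase reporter linked to p53 activity. Compounds incubated 16 h at 37C before 2 h room-temperature CCF4-AM loading.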

[2] = TOX21_p53_BLA_p3_viability: Viability Assessment in the Tox21 HCT-116 p53 Agonism Beta-lactamase Assay, Phase 3 (AID 2283593; active = hit-call score of the fitted dose curve at least 0.9, where 1 is the maximum;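 note: cells exposed to compound for 16 h before reading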)
Outline: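 HCT-116 cells (4000/well) rested 5 h at 37C, then got DMSO compounds by pin tool (217-fold dilution) for 16 h at 37C, 5% CO2. After the bla read, CellTiter-Glo was added and luminescence read at 30 min, room temperature.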

[3] = biological target: Cellular tumor antigen p53 (Homo sapiens) (UniProt P04637); assay: TOX21_p53_BLA_p3_ratio: Tox21 HCT-116 p53 Agonism Beta-lactamase Assay, Ratio, Phase 3 (AID 2283596; active = hit-call score of the fitted dose curve at least 0.9, where 1 is the maximum)
Outline: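 Cells were seeded at 4000/well, rested 5 h at 37C, then dosed with DMSO compound solutions (217-fold dilution) for 16 h. CCF4-AM substrate was loaded for 2 h at room temperature, and the 460/530 nm emission ratio was fitted for gain of signal versus DMSO.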

[4] = TOX21_p53_BLA_p4_viability: Viability Assessment in the Tox21 HCT-116 p53 Agonism Beta-lactamase Assay, Phase 4 (AID 2283597; active = hit-call score of the fitted dose curve at least 0.9, where 1 is the maximum;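 note: hits lower the luminescence signal meaning cytotoxicity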)
Outline: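 Viability is taken as cellular ATP: after 16 h compound exposure of HCT116 cells and a 2 h room-temperature CCF4-AM substrate step, CellTiter-Glo reagent is added and luminescence is measured 30 min later.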

[5] = biological target: Cellular tumor antigen p53 (Homo sapiens) (UniProt P04637); assay: TOX21_p53_BLA_p5_ratio: Tox21 HCT-116 p53 Agonism Beta-lactamase Assay, Ratio, Phase 5 (AID 2283599; active = hit-call score of the fitted dose curve at least 0.9, where 1 is the maximum)
Outline: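 HCT-116 cells carrying a p53-inducible beta-lactamase reporter were seeded at 4000 cells/well and dosed after 5 h with compound in DMSO (217-fold dilution). After 16 h at 37C, CCF4-AM substrate was added for 2 h, and the 460/530 nm emission ratio was scored as gain-of-signal versus DMSO.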

[6] = TOX21_p53_BLA_p5_viability: Viability Assessment in the Tox21 HCT-116 p53 Agonism Beta-lactamase Assay, Phase 5 (AID 2283600; active = hit-call score of the fitted dose curve at least 0.9, where 1 is the maximum)
Outline: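 Viability is taken from cellular ATP content, measured by luciferase luminescence in the same wells after the beta-lactamase ratio read. Cells are seeded at 4000 per well and exposed to DMSO-dissolved compounds, diluted 217-fold, for 16 h.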

[7] = biological target: Cellular tumor antigen p53 (Homo sapiens) (UniProt P04637); assay: TOX21_p53_BLA_p4_ratio: Tox21 HCT-116 p53 Agonism Beta-lactamase Assay, Ratio, Phase 4 (AID 2283601; active = hit-call score of the fitted dose curve at least 0.9, where 1 is the maximum)
Outline: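 HCT116 cells carrying an inducible beta-lactamase reporter were plated at 4000 cells/well, rested 5 h, then exposed to compounds in DMSO (217-fold dilution) for 16 h at 37C. CCF4-AM substrate was loaded 2 h at room temperature; 460/530 nm emission ratio scored gain-of-signal versus DMSO.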

[8] = CCTE_Harrill_HTTr_Viability_MCF7: CCTE's 6-hour Cell Viability Assessment for the High-Throughput Transcriptomics (HTTr) Platform, in MCF-7 cells cultured in DMEM + 10% fetal bovine serum, Harrill Lab (AID 2284010)
Outline: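 PI exclusion, high-content imaging; 8-pt dilution series, 6 h exposure; bidirectional fit vs DMSO (neg. ctrl/baseline); gain of signal = loss of membrane integrity.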

[9] = CCTE_Harrill_HTTr_Apoptosis_MCF7: CCTE's 6-hour Apoptosis Assessment for the High-Throughput Transcriptomics (HTTr) Platform, in MCF-7 cells cultured in DMEM + 10% fetal bovine serum, Harrill Lab (AID 2284011)
Outline: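 Cells are dosed with test chemicals at eight concentrations and imaged 6 hours later for caspase-3/7 activity using a green fluorogenic detection reagent. Activity is fitted in both directions against DMSO controls.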

[10] = CCTE_Shafer_MEA_dev_firing_rate_mean: CCTE's Neural Network Formation Assay for Mean Firing Rate, Shafer Lab (AID 2284031)
Outline: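 Read-out: spike count/recording length, averaged over active electrodes, then AUC across days 5, 7, 9, 12. Rat cortical cultures on MEA; continuous 12-day exposure, media and treatment renewed DIV 5, 9; DMSO baseline.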

[11] = CCTE_Shafer_MEA_dev_per_burst_spike_percent: CCTE's Neural Network Formation Assay for Percent of Spikes in a Burst, Shafer Lab (AID 2284032)
Outline: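 Value is trapezoidal AUC over recordings on days 5, 7, 9 and 12 of the well-mean fraction of spikes falling in single-electrode bursts; rat cortical cultures exposed continuously from plating, treatment renewed DIV 5 and 9, fitted downward against DMSO.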

[12] = CCTE_Shafer_MEA_dev_burst_rate: CCTE's Neural Network Formation Assay for Burst Rate, Shafer Lab (AID 2284042)
Outline: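 Developmental network assay measuring how 12-day exposure of rat cortical neuron cultures alters bursting on extracellular MEA recordings. Values are AUC of well-mean burst rate across four recording days, relative to DMSO vehicle.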

[13] = CCTE_Shafer_MEA_dev_bursting_electrodes_number: CCTE's Neural Network Formation Assay for Number of Bursting Electrodes, Shafer Lab (AID 2284043; active = hit-call score of the fitted dose curve at least 0.9, where 1 is the maximum)
Outline: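 Counted: electrodes with burst rate ≥1 per 2 min in each well. Cells: primary rat cortex, 1.5 x 10^5/well, on 16-electrode MEA wells. Exposure: DIV 0–12, compound renewed DIV 5 and 9. Recording days 5, 7, 9, 12; AUC vs DMSO baseline.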

[14] = CCTE_Shafer_MEA_dev_per_burst_interspike_interval: CCTE's Neural Network Formation Assay for Burst Interspike Interval, Shafer Lab (AID 2284044)
Outline: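 Developmental network-formation MEA in primary rat cortical cultures with exposure spanning days 0–12. Within-burst ISI is averaged per well and integrated across recording days by area under the curve, with DMSO as negative control baseline.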

[15] = CCTE_Shafer_MEA_dev_burst_duration_mean: CCTE's Neural Network Formation Assay for Mean Burst Duration, Shafer Lab (AID 2284045)
Outline: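 Network-formation assay in primary rat cortical neurons; treatment spans twelve days of development. Mean burst duration per well is integrated by trapezoidal AUC and fitted in the loss-of-signal direction against DMSO baseline.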

[16] = CCTE_Shafer_MEA_dev_interburst_interval_mean: CCTE's Neural Network Formation Assay for Mean Interburst Interval, Shafer Lab (AID 2284046);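 note: well-mean interburst interval of bursting electrodes as AUC over four recording days; curve fitted for decrease in interburst interval relative to DMSO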
Outline: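 Network formation assay in primary rat cortical cultures, exposed from DIV 0 to 12. Mean interburst interval per well, integrated as AUC over four recordings.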

[17] = CCTE_Shafer_MEA_dev_inter_network_spike_interval_mean: CCTE's Neural Network Formation Assay for Mean Inter-network Spike Interval, Shafer Lab (AID 2284047)
Outline: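 Compound was given at plating to primary rat cortical neurons and renewed with full medium changes on DIV 5 and 9. Extracellular activity was recorded on days 5, 7, 9, 12; AUC values were fitted for loss relative to DMSO control.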

[18] = CCTE_Shafer_MEA_dev_network_spike_number: CCTE's Neural Network Formation Assay for Number of Network Spikes, Shafer Lab (AID 2284048);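 note: synchronized bursts across electrodes counted on days 5 7 9 12 and integrated as AUC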
Outline: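 Extracellular recordings from 16-electrode wells track network formation in rat cortical cultures under continuous treatment from plating. The endpoint is network spike number, expressed as AUC across DIV 5–12 relative to DMSO vehicle.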

[19] = CCTE_Shafer_MEA_dev_network_spike_peak: CCTE's Neural Network Formation Assay for Mean Number of Electrodes in Network Spike, Shafer Lab (AID 2284049)
Outline: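 Continuous 12-day exposure of rat cortical cultures, starting at plating, on MEA plates. Endpoint: electrodes participating in network-spike peaks, AUC across DIV 5–12, DMSO as negative control.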

[20] = CCTE_Shafer_MEA_dev_network_spike_duration_std: CCTE's Neural Network Formation Assay for Standard Deviation of Network Spike Duration, Shafer Lab (AID 2284052);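 note: area under curve of spike duration SD across recording days 5 to 12; hits are decreases in network spike duration SD versus DMSO vehicle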
Outline: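 Developing networks of rat cortical neurons were exposed over twelve days in vitro on 48-well MEA plates. Trapezoidal AUC of recordings (DIV 5–12) was analysed for signal loss relative to DMSO vehicle.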

[21] = CCTE_Shafer_MEA_dev_per_network_spike_spike_number_mean: CCTE's Neural Network Formation Assay for Mean Number of Spikes in a Network Spike, Shafer Lab (AID 2284053)
Outline: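 First, rat cortical cells (1.5 x 10^5/well) were seeded onto MEA wells; second, dosing began at plating and was refreshed on DIV 5 and 9; finally, network-spike spike counts across DIV 5–12 were summarized as AUC.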

[22] = CCTE_Shafer_MEA_dev_per_network_spike_spike_percent: CCTE's Neural Network Formation Assay for Percent of Spikes in a Network Spike, Shafer Lab (AID 2284054)
Outline: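 Developing networks of rat cortical neurons are dosed at day 0 and recorded extracellularly four times up to day 12. The endpoint is the area under the curve of percent spikes in network spikes, fitted in the negative direction relative to DMSO.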

[23] = UKN5_HCS_SBAD2_cell_viability: Viability Assessment in the University of Konstanz (UKN) Leist Lab Neurite Outgrowth Assay in human iPSC-derived immature Dorsal Root Ganglia Neurons (UKN5) (AID 2284056)
Outline: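 iPSC-derived immature peripheral neurons (SBAD2) seeded on Matrigel with CHIR99021, SU5402 and DAPT, dosed 1 h later for 24 h. Viability from Hoechst H-33342 and calcein-AM live staining, high-content imaging; bidirectional fit versus DMSO.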

[24] = UKN5_HCS_SBAD2_neurite_outgrowth: University of Konstanz (UKN) Leist Lab Neurite Outgrowth Assay in human iPSC-derived immature Dorsal Root Ganglia Neurons (UKN5) (AID 2284070); settings: actives raise or lower the signal
Outline: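 Cryopreserved SBAD2 peripheral neurons were seeded at 100.000 cells/cm2 in N2-S/KSR medium containing CHIR99021, SU5402 and DAPT, then exposed to compounds for 24 h. Neurite area from calcein-AM high-content imaging was fitted bidirectionally against DMSO.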

[25] = CCTE_Shafer_MEA_dev_AB: CCTE's Alamar Blue Assay for Cytotoxicity in the Neural Network Formation Assay, Shafer Lab (AID 2284083; active = hit-call score of the fitted dose curve at least 0.9, where 1 is the maximum;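 note: resazurin reduction fluorescence as viability of cultured neurons; twelve days of exposure from plating with re-dosing on DIV 5 and 9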)
Outline: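 Cytotoxicity companion to the developmental MEA: primary rat cortical neurons, 12-day exposure starting day 0, compound refreshed DIV 5 and 9; resazurin fluorescence, fitted against DMSO vehicle.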

[26] = CCTE_Shafer_MEA_dev_mutual_information_norm: CCTE's Neural Network Formation Assay for Mutual Information Normalization, Shafer Lab (AID 2284091)
Outline: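 Exposure of primary rat cortical neurons began at plating and ran to DIV 12, with full media and treatment renewal after DIV 5 and 9 recordings. Mutual information AUC (DIV 5–12) was analysed for loss versus DMSO.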

[27] = UKN2_HCS_IMR90_neural_migration: University of Konstanz (UKN) Leist Lab Neural Crest Cell Migration Assay in human induced IMR90 Pluripotent Stem Cells (UKN2) (AID 2284204); settings: actives raise or lower the signal
Outline: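 Using a 96-well stopper format with PLO/laminin/fibronectin coating, neural crest cells from iPSC migrate in cytokine-supplemented N2-S medium; after 24 h, chemicals are applied for a further 24 h, then cells are imaged after dye staining.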

Measured: outcome

C[C@@H]1C[C@H]2[C@@H]3CCC4=CC(=O)C=C[C@]4(C)[C@@]3(F)[C@@H](O)C[C@]2(C)[C@@]1(O)C(=O)CO
inactive: all assays above
